According to the supplement of paper PMC6555819:

Test system: PPARg:RXRa 90nM:30nM, anti-RXR (NR concentration 90 nM, RXRa partner concentration 30 nM)
Experiment: PBM binding z-score (relative to random genomic background probes); higher = stronger binding; sequences stand for … in GC…GCGATTGACAGCGTAGAATGAAGG
Procedure, shortened: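 Ligand-free nuclear receptor dimers were applied to custom Agilent 4×180K protein-binding microarrays whose double-stranded probes carried direct-repeat seeds, single-nucleotide variants, half-site ablations and random human genomic background sequences in 34-nt variable regions. Incubation lasted 1 h. Binding z-scores were computed against the random background probes from regression-normalized fluorescence.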

Compared with TTACCAACGTGAAAGGTCGTTGATGCACGCCTTG, CCTACTGCGCCACGAAAGGTCATTGATTCAGTGA is lower in PBM binding z-score: 4.17 for the first, 1.98 for the second.

Going from TCATATAGGTAAACGTGAAAGTCGAACGATATGA to GGAACGAGGGCAAAGTTGATAGCATCTGTCGACG, the PBM binding z-score rises from 2.86 to 7.47.

Going from CCTAGCAGGCCAATCTGGGTGACTCAAGGCTTGA to TCTGCTGGGTCAGTTGGTCAGCTAACGAGCTGCC, the PBM binding z-score rises from -0.00968 to 1.19.

First: CCTACTAGGTCATGGTCAGCTAATCTACAGTATG
Second: TCTGTTAGTTGAAGGGCAACCGACGAGTCCGTTT
The PBM binding z-score of the first is higher: 4.97 for the first, 2.14 for the second.

Compared with TCGGCTAGGTCAACGATGGTCAGCTAATCTGCTA, AGAATGAGGTTAATAAGATCAGGGAATTGCGGTC is lower in PBM binding z-score: 2.03 for the first, 1.58 for the second.

Going from AGAACGAGGGCAATGAGTTGATAGTACGGGTGGC to AGTCAAAGTTCATCTAGGGAACGTAAGATATGCT, the PBM binding z-score rises from 0.415 to 5.6.

First: ATAACGAGGGCACGCTGAGTTGATAGCAGAGTAG
Second: ATCTGTAGGTAACCAAGTTCAGTGAATGCCGAAC
The PBM binding z-score of the first is higher: 1.22 for the first, 0.358 for the second.

Going from AGAACGAGGGCACGCTGAGTTGAGAGCAGAGTAG to CTCGAAAGGTCGTGCTGAGGTGAGTATACCAAAC, the PBM binding z-score rises from 0.958 to 2.67.

Going from CAAACTAGGTCCAGAGGTCAAAGTCCGCTTCCCG to CGTCCAAGGTCAAAGGTCAGTGACGAGATGACGG, the PBM binding z-score rises from 6.29 to 9.31.

First: GGAACGAGGGCAAAGTTGATAGAATCTGTCGACG
Second: TCTTGTAGATCAATAGAGGATAAGAAAGTGCGCT
The PBM binding z-score of the first is higher: 7.35 for the first, 2.25 for the second.

Going from CGAACCAGGTCAAGGACAGTGAATCTCCGCACGC to CCGGCTAGGTCATGGTCAGCTAATCTACAGTATG, the PBM binding z-score falls from 3.31 to 1.38.
